Results published in PubChem BioAssay (NCATS).
Records with an inconclusive call do not appear. The source made the active and inactive calls. The call rests on the fitted dose curve; in most records, active means well fitted curve in the direction sought with a large enough effect; inconclusive means small, poorly fitted or top-dose-only effect, or another doubt; inactive means no such curve, though single readings can be large; an effect the other way counts as inactive or inconclusive.

Experiments:
CRL-7250 = normal cell line; assay: Cytotoxic Profiling of Annotated Libraries Using Quantitative High-Throughput Screening (AID 1296008); conditions: Five cell lines viability, CellTiter-Glo ATP luminescence, 48-72 h; max response: active compounds read low; further: nearly all actives have a fitted effect of over 60% in size; on max response: on the % scale 0 is the no-effect control and ±100 the full control effect
Procedure, shortened: (§1)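 Cytotoxicity was measured as CellTiter-Glo ATP luminescence, read after 10 min at room temperature. Compound treatment of the cells lasted 48 or 72 hr at 37 degrees Celsius in a qHTS format.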

HEK293 = assay: as above; conditions: Five cell lines viability, CellTiter-Glo ATP luminescence, 48-72 h; max response: active compounds read low
Procedure, shortened: as §1

HaCat [1] = assay: as above; conditions: Five cell lines viability, CellTiter-Glo ATP luminescence, 48-72 h; max response: active compounds read low
Procedure, shortened: as §1

KB-3-1 = assay: as above; conditions: Five cell lines viability, CellTiter-Glo ATP luminescence, 48-72 h; max response: active compounds read low
Procedure, shortened: as §1

NIH3T3 = assay: as above; conditions: Five cell lines viability, CellTiter-Glo ATP luminescence, 48-72 h; max response: active compounds read low
Procedure, shortened: as §1

HACAT [2] = assay: qHTS assay to identify novel small-molecules to repurpose for Merkel cell carcinoma treatment (AID 1296009); conditions: MCC and control cell lines, CellTiter-Glo viability, 72 h; at 44.8 µM (top of the series) unless noted; further: nearly all actives have a fitted effect of over 60% in size
Procedure, shortened: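 After compound transfer in DMSO, plates were kept 72 hr at 37 degree celsius. Luminescent ATP signal from CellTiter-Glo served as viability measure, normalized against DMSO and no-cell controls.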

C33A = assay: Primary qHTS to identify gynecologic anti-cancer compounds using libraries of approved drugs and bioactive compounds (AID 1345084); conditions: Gynecologic cancer cell panel viability, ATPlite luminescence, 48 h; series mostly up to 57.5 µM; further: on the % scale 0 is the no-effect control and ±100 the full control effect; nearly all actives have a fitted effect of over 55% in size
Procedure, shortened: (§2)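 Five-concentration response, 48 h; readout is ATP-driven luciferase luminescence.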

CAOV3 = assay: as above; conditions: Gynecologic cancer cell panel viability, ATPlite luminescence, 48 h; series mostly up to 57.5 µM
Procedure, shortened: as §2

CASKI = assay: as above; conditions: Gynecologic cancer cell panel viability, ATPlite luminescence, 48 h; series mostly up to 57.5 µM
Procedure, shortened: as §2

Es-2 = assay: as above; conditions: Gynecologic cancer cell panel viability, ATPlite luminescence, 48 h; series mostly up to 57.5 µM
Procedure, shortened: as §2

HeLa = assay: as above; conditions: Gynecologic cancer cell panel viability, ATPlite luminescence, 48 h; series mostly up to 57.5 µM
Procedure, shortened: as §2

Hek293T = assay: as above; conditions: Gynecologic cancer cell panel viability, ATPlite luminescence, 48 h, control line for the selectivity index; series mostly up to 57.5 µM
Procedure, shortened: as §2

JEG-3 = assay: as above; conditions: Gynecologic cancer cell panel viability, ATPlite luminescence, 48 h; series mostly up to 57.5 µM
Procedure, shortened: as §2

OV90 = assay: as above; conditions: Gynecologic cancer cell panel viability, ATPlite luminescence, 48 h; series mostly up to 57.5 µM
Procedure, shortened: as §2

CC1OC(O[C@H]2CC[C@@]3(C)C(CC[C@]4(C)C3CC=C3C5CC(C)(C)CC[C@]5(C(=O)OC5OC(CO)C(OC6OCC(OC7OCC(O)C(O)C7O)C(O)C6O)C(O)C5O)CC[C@]34C)C2(C)C)C(O)C(O)C1OC1OC(CO)C(O)C(OC2OC(CO)C(O)C(O)C2O)C1O (some centres not stated)
inactive: max response (CRL-7250) -2.46% | max response (HEK293) -5.73% | outcome (HaCat [1]) | max response (KB-3-1) 2.43% | max response (NIH3T3) -1.17% | outcome (HACAT [2]) inactive [at 9.27 µM] | activity change, negative = cytotoxicity (C33A) -11.5% [at 6.55 µM] | activity change, negative = cytotoxicity (CAOV3) 2.33% [at 6.55 µM] | activity change, negative = cytotoxicity (CASKI) -4.77% [at 6.55 µM] | activity change, negative = cytotoxicity (Es-2) -1.46% [at 6.55 µM] | activity change, negative = cytotoxicity (HeLa) 1.79% [at 6.55 µM] | activity change, negative = cytotoxicity (Hek293T) -4.99% [at 6.55 µM] | activity change, negative = cytotoxicity (JEG-3) -5.08% [at 6.55 µM] | activity change, negative = cytotoxicity (OV90) -14.5% [at 6.55 µM]

C=CC(C)(O)CC/C=C(\C)C(=O)O[C@@H]1[C@@H](O)[C@H](OC(C)(C=C)CC/C=C(\C)C(=O)O[C@@H]2O[C@H](CO)[C@@H](O)[C@H](O)[C@H]2O)O[C@H](CO)[C@H]1OC(=O)/C(C)=C/CCC(C)(O)C=C (some centres not stated)
inactive: max response (CRL-7250) 1.38% | max response (HEK293) -3.95% | outcome (HaCat [1]) | outcome (KB-3-1) | max response (NIH3T3) 1.18% | outcome (HACAT [2]) inactive [at 9.27 µM] | activity change, negative = cytotoxicity (C33A) 1.06% [at 11.6 µM] | activity change, negative = cytotoxicity (CAOV3) -0.925% [at 11.6 µM] | activity change, negative = cytotoxicity (CASKI) -1.1% [at 11.6 µM] | activity change, negative = cytotoxicity (Es-2) 0.394% [at 11.6 µM] | activity change, negative = cytotoxicity (HeLa) -4.07% [at 11.6 µM] | activity change, negative = cytotoxicity (Hek293T) 7.88% [at 11.6 µM] | activity change, negative = cytotoxicity (JEG-3) -0.355% [at 11.6 µM] | activity change, negative = cytotoxicity (OV90) -1.43% [at 11.6 µM]

CC(=O)C1CCC(=O)N1Cc1ccccc1 (configuration not stated)
inactive: outcome (CRL-7250) | max response (HEK293) -9.27% | outcome (HaCat [1]) | max response (KB-3-1) -4.66% | max response (NIH3T3) 3.14% | outcome (HACAT [2]) | Potency (C33A) | outcome (CASKI) | Potency (Es-2) | Potency (HeLa) | Potency (Hek293T) | Potency (JEG-3) | Potency (OV90)

CC(C)c1c(NC(=O)Nc2ccc(Cl)cc2)c(=O)n(-c2ccccc2)n1C
inactive: max response (CRL-7250) -6% | max response (HEK293) -5.54% | outcome (HaCat [1]) | max response (KB-3-1) -6.5% | max response (NIH3T3) -1.6% | outcome (HACAT [2]) | Potency (C33A) | Potency (CAOV3) | outcome (CASKI) | Potency (Es-2) | Potency (HeLa) | Potency (Hek293T) | Potency (JEG-3) | Potency (OV90)

O=C(CC1CC(c2ccc(F)cc2F)=NO1)N1CCOCC1 (configuration not stated)
inactive: max response (CRL-7250) -1.82% | max response (HEK293) 4.11% | outcome (HaCat [1]) | max response (KB-3-1) -13.2% | max response (NIH3T3) -0.0344% | outcome (HACAT [2]) | Potency (C33A) | Potency (CAOV3) | outcome (CASKI) | Potency (Es-2) | Potency (HeLa) | Potency (Hek293T) | Potency (JEG-3) | Potency (OV90)

COc1cnc(-c2ccc(Cn3c(CC(C)(C)C(=O)O)c(SC(C)(C)C)c4cc(OC[C@@H]5Cc6ccccc6N5C(C)=O)ccc43)cc2)nc1
inactive: max response (CRL-7250) -2.77% | max response (HEK293) -2.16% | outcome (HaCat [1]) | max response (KB-3-1) -12.4% | max response (NIH3T3) -14.7% | outcome (HACAT [2]) | Potency (C33A) | outcome (CASKI) | Potency (Es-2) | Potency (HeLa) | Potency (Hek293T) | Potency (JEG-3) | Potency (OV90)
